# Screening results from PubChem.
# SDO1 yeast rescue: restores growth of sdo1-depleted yeast; 140,000 compounds, 0.21% hits; S. cerevisiae sdo1-depleted JHY4D growth rescue, OD600 30 h; stronger effect = higher value; pdr5 snq2 efflux-pump mutant strain; z-score at 10 µM;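 active means z-score above 3 at both the 24 hr and the 30 hr optical density reads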;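 further: z-score against mean and SD of all compound wells on the same plate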
# MRP-1 activ: activators of MRP-1; H69AR cells + doxorubicin, viability rescue, CellTiter-Glo; viability increase, % at 10 µM; 140,000 compounds, 0.61% hits; AID 799;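 active means viability gain under doxorubicin at or above a set limit, the compound median plus 3 SD, cut at about 4.7% in these data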;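 further: MRP-1 overexpressing cells given doxorubicin 25 µM after compound pretreatment; 18-22 h compound pretreatment then 72 h with doxorubicin before readout; 0% = doxorubicin-only wells and 100% = vehicle-treated cells without doxorubicin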
# Phagocyt inh: inhibitors of macrophage phagocytosis | J774A.1 macrophage IgG-bead phagocytosis, imaging | inhibition, % at 5 µM | 110,000 compounds, 0.07% hits;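 active means inhibition above the mean of the plate negative controls plus 5 SD, cut at about 13% in these data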;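 further: phagocytic index as fraction of beads internalized from green versus red external bead signal; plate controls were DMSO negative control for no effect and cytochalasin-D positive control for full effect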
# sEH activator: activators of human soluble epoxide hydrolase; purified human sEH enzymatic activity, activator screen; 91,000 compounds, 0.04% hits; activation, % at 2 µM; P34913; in the data active means activation above about 37%
# Target sequence (P34913 whole entry, looked up): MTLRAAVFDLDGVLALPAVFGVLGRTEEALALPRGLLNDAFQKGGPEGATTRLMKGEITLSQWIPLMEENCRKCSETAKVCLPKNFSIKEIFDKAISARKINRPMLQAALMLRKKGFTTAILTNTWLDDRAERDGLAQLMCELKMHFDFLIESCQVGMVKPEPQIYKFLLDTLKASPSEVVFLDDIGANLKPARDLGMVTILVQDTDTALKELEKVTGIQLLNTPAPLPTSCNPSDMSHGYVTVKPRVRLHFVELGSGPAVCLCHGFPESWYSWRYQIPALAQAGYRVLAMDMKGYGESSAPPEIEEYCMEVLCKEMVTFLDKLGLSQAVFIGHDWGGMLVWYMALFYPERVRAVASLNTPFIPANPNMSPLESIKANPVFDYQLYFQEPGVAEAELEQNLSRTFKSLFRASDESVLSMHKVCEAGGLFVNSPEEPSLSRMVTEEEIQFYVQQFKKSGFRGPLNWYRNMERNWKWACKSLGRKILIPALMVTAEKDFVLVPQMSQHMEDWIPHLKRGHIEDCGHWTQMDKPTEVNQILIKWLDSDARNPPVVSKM
# MRP reversal: compounds reversing MRP-mediated drug resistance | AID 602 | H69AR cells + 2 uM doxorubicin, CellTiter-Glo, 72 h | 85,000 compounds, 0.04% hits | differential viability (reversal), % at 10 µM;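 active means viability drop by adding the cancer drug above about 55%, with treated viability meeting a 40% cutoff, limit read from the data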;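 further: viability without doxorubicin minus viability with 2 µM doxorubicin for each compound; larger differential means the compound sensitizes cells more to doxorubicin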
# sEH inhibitor: inhibitors of human soluble epoxide hydrolase; inhibition, % at 2 µM; 91,000 compounds, 0.34% hits; AID 707; recombinant human sEH enzymatic activity assay; in the data active means inhibition above about 80%
# An asterisk follows results filed as active; / = not tested or not shown; [ ] = dose if it differs, or a comment. Shown are actives, neighbours in structure and some others; about 1% of the full set was active somewhere.
SMILES,SDO1 yeast rescue,MRP-1 activ,Phagocyt inh,sEH activator,MRP reversal,sEH inhibitor
COc1ccc(C(=O)NCC(=O)NCC(=O)OCC(=O)C(C)(C)C)cc1,1.1,-1,-1,/,/,/
Cc1nc(=O)c(-c2ccccc2)c(C)n1-c1cccc(C(=O)O)c1,0.55,6.0*,0,5,-4,-3
Cc1cc(C)cc(-n2c(C)cc(/C=C3\C(=N)N4N=C(CC(C)C)SC4=NC3=O)c2C)c1,0.25,4.7*,-7,/,/,/
N#CC(C#N)=NNc1ccc(S(=O)(=O)N2CCCC2)cc1,0.59,5.1*,2,/,/,/
O=C(Nc1nccs1)c1cc2c(s1)-c1ccccc1OC2,-0.26,-4,0,/,/,/
N#Cc1nc(COc2ccc(Cl)cc2)oc1N1CCN(Cc2ccccc2)CC1,-1.9,4.8*,-2,/,/,/
Clc1ccccc1Cn1nnc2c(Nc3ccccc3)ncnc21,-1.6,4.7*,-1,/,/,/
CNc1sc(C(=O)c2ccccc2F)c(N)c1-c1nc2ccccc2s1,-1.8,6.8*,0,6,-2,-6
CC(NC(=O)NC12CC3CC(CC(C3)C1)C2)C1CCCO1 (stereo unspecified),0.22,0,/,-90,7,90*
Cc1noc(/C=C/N(C)C)c1S(=O)(=O)N1CCCC(C(=O)NC2CCCCC2)C1 (stereo unspecified),1.2,9.3*,0,-52,-14,51
CCN(CC)S(=O)(=O)c1cccc2c(N(C)C)cccc12,-0.81,0,/,4,/,-4
CCOC(=O)C(Oc1ccc2c(-c3ccccc3)cc(=O)oc2c1C)c1ccccc1 (stereo unspecified),1.3,4.7*,-8,/,/,/
Cc1cc(C)n(C(=O)C(C)N2C(=O)c3ccccc3C2=O)n1 (stereo unspecified),-0.16,-1,0,/,1,/
CCCCNc1oc(-c2ccc(OC)cc2)nc1S(=O)(=O)c1ccccc1,-1.2,6.2*,/,-13,7,15
CC(=O)/C(=C/c1ccc(N(C)C)cc1)C(=O)c1ccccc1,-1,-2,26*[artifact],/,/,/
Cn1cc(CC(=O)NCCCN2CCCC2=O)c2ccccc21,0.65,-2,0,17,12,-12
Cc1n[nH]c(C)c1CCC(=O)N/N=C/C=C/c1ccccc1,-0.15,-2,-4,/,/,/
CC(Oc1cc(-c2ccccc2)cc2ccccc12)C(=O)N1CCOCC1 (stereo unspecified),0.51,-2,1,-3,-32,-1
Cc1ccc(C)c(-c2nnc(OCC(=O)Nc3cc(C)on3)c3ccccc23)c1,-0.49,-1,-2,-15,0,16
O=C(NCc1ccccc1)c1cccc(COc2ccc(Cl)cc2)c1,-0.65,-1,0,-5,/,8
CCOC(=O)c1c(/N=C/N(C)C)sc(/C=N/Nc2ccccc2)c1-c1ccc(Cl)cc1,0.09,-3,-2,/,/,/
N=C(N)SCc1ccc(Cl)cc1Cl,-0.48,5.2*,-1,/,/,/
O=c1cc(N2CCOCC2)cnn1-c1ccccc1,0.55,0,4,/,/,/
Cc1noc(/C=C/N(C)C)c1S(=O)(=O)N1CCCC(C(=O)NCc2ccc(F)cc2)C1 (stereo unspecified),0.98,12*,/,-7,8,10
Cc1ccc(S(=O)(=O)N2CCOCC2)cc1NC(=O)COc1ncnc2ccccc12,-0.17,-2,12,/,/,/
SMILES,SDO1 yeast rescue,MRP-1 activ,Phagocyt inh,sEH activator,MRP reversal,sEH inhibitor
CCCOc1ccc(CSc2ncn[nH]2)cc1,-0.06,7.4*,-1,16,14,-12
CC(C)c1ccc(NC(=O)N2CCC(c3nc4ccccc4o3)CC2)cc1,-0.74,2,-2,-96,3,96*
O=C(COC(=O)c1ccc(CO)cc1)NCc1cccs1,0.93,-1,-1,/,/,/
CC1CCN(C(=O)CN(c2ccc(Cl)c(C(F)(F)F)c2)S(C)(=O)=O)CC1,0.09,-3,155*,2,5,-4
CCC(CC)NC(=O)COC(=O)c1ccc(OCC(=O)Nc2ccccc2OC)c(OC)c1,2.1,1,0,-83,/,83*
Cc1cccc(NC(=S)NCc2ccc3c(c2)OCO3)c1,-0.1,-4,-12,/,/,/
C#CC(=O)N(c1cccc(OC)c1)C(C(=O)NC1CCCC1)c1cccs1 (stereo unspecified),-1,-5,47*,1,/,2
Cc1nnc(NC(=O)C2COc3ccccc3O2)s1 (stereo unspecified),0.58,2,-1,/,6,/
COc1ccc(N2CCN(c3oc(COc4ccccc4)nc3C#N)CC2)cc1,0.12,2,/,/,19,/
CCc1ccc(-c2csc(NC(=O)Oc3ccccc3)n2)cc1,-0.76,13*,-14,/,/,/
COc1ccc2c(c1)-c1c(ssc1=S)C(C)(C)N2C(=O)CSC1=NCCS1,0.99,-2,-1,-5,/,7
CN1C(=O)C(Cl)(Cl)C(=O)c2ccccc21,0.49,1,-18,/,/,/
CCN(CC)S(=O)(=O)c1ccc(NC2CCCc3ccccc32)nc1 (stereo unspecified),-0.93,-3,/,6,7,-7
COc1cccc(/C=N/NC(=O)C(C)n2nc(C)c([N+](=O)[O-])c2C)c1O (stereo unspecified),0.52,9.0*,-8,/,/,/
Cc1ccc2cc(CN(CC3CCCO3)S(=O)(=O)c3ccc4c(c3)OCCO4)c(=O)[nH]c2c1C (stereo unspecified),/,/,/,4,-5,-1
CNC(=S)Nc1ccc(C23CC4CC(CC(C4)C2)C3)cc1,-2.3,5.2*,-16,/,/,/
COc1cccc(C2(O)CCN(C(=O)C3CCC3)CC2)c1,-0.14,1,0,/,-12,/
COc1ccccc1NC(=O)c1ccc(NC(=O)CSc2n[nH]c(N)n2)cc1,0.59,0,-9,/,/,/
N#Cc1nc(COc2ccccc2)oc1N1CCCCCC1,-1.3,6.3*,/,/,5,/
O=C(NCc1ccc2c(c1)OCO2)C1CCN(Cc2cnn(-c3ccccc3)c2-n2cccc2)CC1,0.42,-4,1,-84,4,84*
Cc1noc(/C=C/N(C)C)c1S(=O)(=O)N1CCCC(C(=O)NCc2ccccc2Cl)C1 (stereo unspecified),0.61,7.6*,-1,-52,8,51
O=C(COc1ccc(Cl)cc1)N1CCN(S(=O)(=O)c2ccccc2)CC1,-1.5,5.1*,-1,-3,-9,5
O=C(N[C@@H](Cc1ccccc1)C(=O)NC1CCCCCC1)c1ccco1,-0.37,-1,2,-80,/,80*
Cc1cccc(C)c1N=Cc1c(O)n(-c2nccs2)c(=O)c2ccccc12,-1.3,6.2*,-11,/,/,/
O=C(NC1CCCCCCC1)C1CCN(c2nc3ccccc3o2)CC1,-2.3,-1,1,-93,-27,93*
CC(C)OC(=O)CSc1nnc2n1C(C)(C)Cc1ccccc1-2,-0.21,181*,0,20,/,-20
